Assay results reported in PubChem BioAssay.
A number with no mark means an inactive call. Calls of active or inactive are those of the source.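 Rule for the calls: active = thallium flux through the channel raised or lowered by more than 3 SD from vehicle-only wells, actives on both sides; inactive = the rest.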

Tested on: R275C
Assay: modulators of BK channel variants, profiling panel, selectivity assay, cell-based, U2OS BacMam, thallium flux, beta subunits (AID 1259406);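 note: initial slope of Thallos dye fluorescence rise after thallium is added; log ratio against the mean of 0.3% DMSO vehicle wells on the same plate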
Details: at 30 µM

Row | SMILES | log fold change Tl+ flux
1 | CCOC(=O)c1nn(-c2ccc(C(C)(C)C)cc2)c(=O)c(C#N)c1C | -0.52 (active)
2 | O=C(NC(=O)N1CCCCC1)c1cc(Br)cc(Br)c1 | -0.145 (active)
3 | O=S(=O)(Nc1ccccc1SCc1ccc2nonc2c1)c1cccs1 | -0.262 (active)
4 | NC(=O)CN1C(=O)C(=Cc2ccco2)N=C1c1ccccc1 | -0.000262
5 | COc1cc(C(F)(F)F)nc2ccc(C#CCOC(=O)Nc3cccc(Cl)c3)cc12 | -0.0392
6 | Cc1ccc(S(=O)(=O)c2ncsc2SCc2ccc(Cl)cc2Cl)cc1 | -0.00241
7 | NC(=O)c1nnn(-c2ccc([N+](=O)[O-])cc2)c1-c1ccccc1 | -0.0124
8 | CN1c2ccsc2C(=O)C(=NNc2cccc(C(F)(F)F)c2)S1(=O)=O | -0.00855
9 | O=C(OCCSc1sccc1[N+](=O)[O-])c1ccc(Cl)cc1 | 0.0114
10 | CC(C)n1c(SCC(=O)c2ccccc2)nc2cc(Cl)ccc21 | -0.667 (active)
11 | CCOC(=O)c1ccc(OCC#Cc2ccc(C(F)(F)F)cn2)cc1 | -0.0775
12 | CCSc1n[nH]c(=S)s1 | 0.0305
13 | CCC(=NOc1ccc(C(F)(F)F)cn1)c1ccc(-c2ccccc2F)cc1 | -0.0194
14 | Cc1cc(CNCC(O)C(F)(F)F)no1 (stereo not drawn) | 0.0241
15 | COc1cccc(N2CC(=O)N(NC(=O)NC3CCCCC3)CC2=O)c1 | 0.0133
16 | Cc1nn(-c2ccccc2)nc1C(=O)NNC(=O)CSCc1cccc2ccccc12 | 0.0152
17 | Cc1ccc(S(N)(=O)=O)c(I)c1 | 0.0442
18 | O=C(Nc1ccc(OC(F)(F)F)cc1)OC1CN(C(c2ccccc2)c2ccccc2)C1 | -0.0449
19 | COCCCNC1=C(C#N)C(=O)NC(c2cccs2)S1 (stereo not drawn) | -0.0102
20 | Cn1cnc([N+](=O)[O-])c1Sc1cccs1 | 0.00916

Row | SMILES | log fold change Tl+ flux
21 | Cc1ncc(CSc2nc(C(C)(C)C)cs2)c(CO)c1O | -0.0209
22 | Cc1cc2c(NC(=O)c3ccccc3C(=O)O)cccc2nn1 | 0.0158
23 | CSc1cc(C(C)(C)C)[nH]n1 | 0.0547
24 | NC(C=Cc1cc(C(F)(F)F)cc(C(F)(F)F)c1)=NOC(=O)c1c(F)cccc1F | -0.0159
25 | O=C(O)c1cccc(CSc2cccs2)c1 | 0.0115
26 | O=C(CC(=O)NNC(=O)c1ccc(F)cc1)NNC(=O)c1ccc(F)cc1 | -0.0271
27 | CN1c2ccccc2C(C)(C)C12C=Cc1cc(Br)cc([N+](=O)[O-])c1O2 (stereo not drawn) | 0.00244
28 | O=C(O)C(Cc1ccccc1[N+](=O)[O-])=NNc1ccccc1 | 0.0387
29 | Cc1cccc(N=Cc2cc(Cl)cc(Cl)c2O)c1C | 0.0221
30 | Cc1c(O)nc2ccccn2c1=O | -0.0111
31 | Cc1cc(NS(=O)(=O)c2ccc(NC(=O)c3nccnc3C(=O)O)cc2)no1 | -0.0122
32 | Fc1cccc(Cl)c1CSc1nccn1-c1cccnc1 | 0.0131
33 | Cc1cc(-c2nn(C)c(=O)c3ccccc23)cc(C)c1O | 0.0132
34 | CC(C)(C)OC(=O)N1CCC(c2nc(-c3ccc(Cl)s3)cs2)CC1 | -0.00778
35 | N#CC(CCC(=O)O)(CCC(=O)O)S(=O)(=O)c1ccccc1 | 0.0374
36 | CC(C)(C)NC(=O)NCCO | -0.02
37 | CC(C)(C)c1cc2nc(C(F)(F)F)cc(NN=Cc3ccccc3)n2n1 | -0.0499
38 | O=C1NC2CC2N1C(=O)OCc1ccccc1 (stereo not drawn) | 0.00866
39 | Clc1ccc(Sc2cn[nH]c2-c2ccc3c(c2)OCCO3)cc1 | 0.0336

Tested on: R275C/beta1
Assay: as above
Details: at 30 µM

Row | SMILES | log fold change Tl+ flux
40 | CCOC(=O)c1nn(-c2ccc(C(C)(C)C)cc2)c(=O)c(C#N)c1C | -0.383 (active)
41 | O=C(NC(=O)N1CCCCC1)c1cc(Br)cc(Br)c1 | -0.0155
42 | O=S(=O)(Nc1ccccc1SCc1ccc2nonc2c1)c1cccs1 | 0.0365
43 | NC(=O)CN1C(=O)C(=Cc2ccco2)N=C1c1ccccc1 | 0.031
44 | COc1cc(C(F)(F)F)nc2ccc(C#CCOC(=O)Nc3cccc(Cl)c3)cc12 | -0.0781
45 | Cc1ccc(S(=O)(=O)c2ncsc2SCc2ccc(Cl)cc2Cl)cc1 | 0.0419
46 | NC(=O)c1nnn(-c2ccc([N+](=O)[O-])cc2)c1-c1ccccc1 | -0.0135
47 | CN1c2ccsc2C(=O)C(=NNc2cccc(C(F)(F)F)c2)S1(=O)=O | 0.0113
48 | O=C(OCCSc1sccc1[N+](=O)[O-])c1ccc(Cl)cc1 | -0.0166
49 | CC(C)n1c(SCC(=O)c2ccccc2)nc2cc(Cl)ccc21 | -0.35 (active)
50 | CCOC(=O)c1ccc(OCC#Cc2ccc(C(F)(F)F)cn2)cc1 | -0.0424
51 | CCSc1n[nH]c(=S)s1 | -0.0034
52 | CCC(=NOc1ccc(C(F)(F)F)cn1)c1ccc(-c2ccccc2F)cc1 | 0.00871
53 | Cc1cc(CNCC(O)C(F)(F)F)no1 (stereo not drawn) | -0.0759
54 | COc1cccc(N2CC(=O)N(NC(=O)NC3CCCCC3)CC2=O)c1 | -0.0377
55 | Cc1nn(-c2ccccc2)nc1C(=O)NNC(=O)CSCc1cccc2ccccc12 | 0.0429
56 | Cc1ccc(S(N)(=O)=O)c(I)c1 | 0.0166
57 | O=C(Nc1ccc(OC(F)(F)F)cc1)OC1CN(C(c2ccccc2)c2ccccc2)C1 | 0.0012
58 | COCCCNC1=C(C#N)C(=O)NC(c2cccs2)S1 (stereo not drawn) | 0.0346
59 | Cn1cnc([N+](=O)[O-])c1Sc1cccs1 | 0.0118

Row | SMILES | log fold change Tl+ flux
60 | Cc1ncc(CSc2nc(C(C)(C)C)cs2)c(CO)c1O | -0.00193
61 | Cc1cc2c(NC(=O)c3ccccc3C(=O)O)cccc2nn1 | -0.0051
62 | CSc1cc(C(C)(C)C)[nH]n1 | 0.173 (active)
63 | NC(C=Cc1cc(C(F)(F)F)cc(C(F)(F)F)c1)=NOC(=O)c1c(F)cccc1F | -0.0569
64 | O=C(O)c1cccc(CSc2cccs2)c1 | 0.0346
65 | O=C(CC(=O)NNC(=O)c1ccc(F)cc1)NNC(=O)c1ccc(F)cc1 | 0.0179
66 | CN1c2ccccc2C(C)(C)C12C=Cc1cc(Br)cc([N+](=O)[O-])c1O2 (stereo not drawn) | 0.132 (active)
67 | O=C(O)C(Cc1ccccc1[N+](=O)[O-])=NNc1ccccc1 | 0.0681
68 | Cc1cccc(N=Cc2cc(Cl)cc(Cl)c2O)c1C | 0.0155
69 | Cc1c(O)nc2ccccn2c1=O | 0.0248
70 | Cc1cc(NS(=O)(=O)c2ccc(NC(=O)c3nccnc3C(=O)O)cc2)no1 | 0.022
71 | Fc1cccc(Cl)c1CSc1nccn1-c1cccnc1 | 0.0289
72 | Cc1cc(-c2nn(C)c(=O)c3ccccc23)cc(C)c1O | 0.0233
73 | CC(C)(C)OC(=O)N1CCC(c2nc(-c3ccc(Cl)s3)cs2)CC1 | 0.0364
74 | N#CC(CCC(=O)O)(CCC(=O)O)S(=O)(=O)c1ccccc1 | 0.0216
75 | CC(C)(C)NC(=O)NCCO | 0.0132
76 | CC(C)(C)c1cc2nc(C(F)(F)F)cc(NN=Cc3ccccc3)n2n1 | -0.0176
77 | O=C1NC2CC2N1C(=O)OCc1ccccc1 (stereo not drawn) | 0.00489
78 | Clc1ccc(Sc2cn[nH]c2-c2ccc3c(c2)OCCO3)cc1 | -0.00464
